Measurements: the supplement of paper PMC6518042

The compounds below were run on Pectobacterium parmentieri SCC3193 (assay: DuctApe activity index (growth/respiration on compound as sole nutrient source, blank-subtracted) (activity index (0-3)); higher = stronger utilization of the compound, active = 3 or more). Details: nutrient role (plate category): nitrogen.
Method: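 Biolog Phenotype Microarray plates PM1, PM2A (carbon), PM3 (nitrogen) and PM4 (phosphorus/sulfur) inoculated with P. parmentieri SCC3193 in M9-C minimal salts medium with Biolog dye A, and read in the OmniLog for 46 h. Each well was tested in triplicate and the experiment was run twice. DuctApe computed a blank-subtracted activity index (AV, 0-3) from the mean curves; growth is positive at AV >= 3 and negative at AV <= 2.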

DuctApe activity index, inactive:
NO [Hydroxylamine] 0
Nc1nc2[nH]cnc2c(=O)[nH]1 [Guanine] 0
C[C@H](N)C(=O)N[C@@H](Cc1cnc[nH]1)C(=O)O 0
N[C@H]1C(O)O[C@H](CO)[C@H](O)[C@@H]1O (stereo partly drawn) [D-Galactosamine] 0
NCC(=O)N[C@@H](CC(N)=O)C(=O)O 1
Nc1[nH]cnc2ncnc1-2 [Adenine] 0
Nc1cc[nH]c(=O)n1 [Cytosine] 0
N[C@@H](Cc1ccc(O)cc1)C(=O)O [L-Tyrosine] 0
CCCCCN [N-Amylamine] 0
NC(=O)NCCC[C@H](N)C(=O)O [L-Citrulline] 0
